Screening data (PubChem)
The list is not random: actives were taken first. Their share in the collection is about 10%.
SARS PLP yeast: inhibitors of SARS-CoV papain-like protease in yeast; S. cerevisiae expressing SARS-CoV PLpro, growth rescue; Potency, µM (top dose mostly 32.9 µM), most hits filed as activators; 0.19% of 330,000 active; AID 485353; also: nearly all actives have a fitted effect of over 55% in size
Pf growth 96h: P. falciparum growth inhibition at 96 hours; P. falciparum luciferase reporter growth, 96 h; Potency, µM (doses to about 28.7 µM), hits mostly inhibitors; 6.9% of 320,000 active; AID 504834; active = well fitted inhibition curve with a large enough effect; inconclusive = small, poorly fitted or top-dose-only effect, or another doubt; inactive = no such curve, though single readings can be large or run the other way
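P. falciparum expressing integrated firefly luciferase grown in erythrocytes (2% hematocrit, 0.05% parasitemia final) with compounds for 96 hours at 37 C, 5% CO2. Growth inhibition read as loss of luminescence after adding luciferase detection reagent.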
Pf growth 48h: inhibits P. falciparum growth in the first generation, 48 h; P. falciparum luciferase growth in erythrocytes, 48 h; Potency, µM (highest dose often 28.7 µM), most hits filed as inhibitors; 5.9% of 310,000 active; AID 504832; active = well fitted inhibition curve with a large enough effect; inconclusive = small, poorly fitted or top-dose-only effect, or another doubt; inactive = no such curve, though single readings can be large or run the other way
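Luciferase-expressing P. falciparum in infected erythrocytes (2% hematocrit, 0.1% parasitemia final) in RPMI 1640/0.5% Albumax were exposed to compound for 48 hours at 37 C, 5% CO2; growth read as luminescence.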
NS1 inh: inhibitors of influenza NS1 protein function; Potency, µM (titrated, usually from 46.1 µM); 0.4% of 270,000 active; AID 2326; also: actives are rising curves; nearly all actives have a fitted effect of over 50% in size
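Read-out: OD600 growth recovery of NS1-expressing budding yeast. Cells grown overnight at 30C in -URA glucose medium, washed, resuspended and diluted 1:100 in 2% galactose assay medium, pH 6.0. Same strain lacking NS1 served as positive control.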
Of the large screens only hits and unclear results are named; the others gave an inactive call. Unless noted, calls follow the shape of the full dose curve.

NC12CC3CC(C1)CC(CC(=O)O)(C3)C2	none (no result: NS1 inh)
CCN(CC(=O)NC1CCS(=O)(=O)C1)S(=O)(=O)c1ccc(Cl)c(C(F)(F)F)c1 (configuration not stated)	none (no result: NS1 inh)
Cc1ccc(NC(=O)CSc2ncccn2)cc1S(=O)(=O)N1CCCCC1	Pf growth 96h inconclusive (no result: NS1 inh)
CCOC(=O)c1cc2oc(C(c3nnnn3C3CCCCC3)N3CCOCC3)cc2[nH]1 (configuration not stated)	Pf growth 96h 9.3µM, Pf growth 48h 9.3µM
COc1ccc(C(CNC(=O)CCNC(=O)c2ccccc2OC)N2CCCC2)cc1 (configuration not stated)	Pf growth 96h 11.7µM, Pf growth 48h inconclusive (no result: NS1 inh)
CCn1cc(Cl)c(C(=O)Nc2ccc3c(c2)OCCO3)n1	none (no result: NS1 inh)
COc1ccc(/C=C2/C(=O)N=C(N)N2C)cc1OC	Pf growth 96h 11.7µM
COc1ccc(/C=C/C(=O)Nc2cc(C)nn2-c2nc3ccccc3n2Cc2cccc([N+](=O)[O-])c2)cc1	Pf growth 96h 9.28µM, Pf growth 48h inconclusive
CC(=O)OC(C(=O)NC1CCCCC1)c1cccc(F)c1 (configuration not stated)	none
COc1ccc(N(CC(=O)NCCSC2CCCCC2)S(=O)(=O)c2ccccc2)cc1OC	Pf growth 96h inconclusive, Pf growth 48h 13µM
O=[N+]([O-])c1ccc(Sc2nc3ccccc3o2)c([N+](=O)[O-])c1	Pf growth 96h inconclusive (no result: Pf growth 48h)
COC(=O)c1ccccc1S(=O)(=O)N1CCC(C(=O)Nc2ccc(N3CCOCC3)cc2)CC1	none (no result: Pf growth 96h, Pf growth 48h, NS1 inh)
COc1ccc(CCn2nnnc2C(CC(C)C)N2CCC(C(N)=O)CC2)cc1OC (configuration not stated)	Pf growth 96h 12µM
O=C(CSc1ccc(F)cc1)Nc1cccc(S(=O)(=O)N2CCOCC2)c1	none (no result: Pf growth 96h, Pf growth 48h, NS1 inh)
Cc1cc(C)c(C#N)c(SCC(=O)N2CCCCC2)n1	none (no result: Pf growth 96h)
Cc1ccc(-c2nsc3c(N4CCN(C(=O)c5ccco5)CC4)ncnc23)cc1	SARS PLP yeast inconclusive, NS1 inh 3.5µM
O=C1CCC(C(=O)OCC(=O)Nc2ccc(Cl)cc2C(F)(F)F)=NN1	none (no result: Pf growth 96h, Pf growth 48h, NS1 inh)
Fc1ccc(Nc2nc(Oc3ccccc3F)nc(N3CCCC3)n2)cc1	Pf growth 48h 1.5µM (no result: Pf growth 96h)
CCN1C(=O)[C@H]2[C@H]3[C@H](O)[C@H](O)C/C(=N\OC[C@@H](C)[C@H](OCc4ccccc4)C(C)C)[C@@H]3CC[C@H]2C1=O	Pf growth 96h inconclusive, Pf growth 48h 10µM
C=CCN(c1ccccc1OC)S(=O)(=O)c1cccc(C(=O)OCC(=O)N2CCOCC2)c1	none (no result: Pf growth 96h, Pf growth 48h, NS1 inh)
Cc1cc(N2C(=O)c3ccc(C(=O)Nc4ccc(CC(=O)O)cc4)cc3C2=O)no1	Pf growth 96h 1.9µM
CCCC(C)C(=O)Nc1nc(C)c(-c2csc(Nc3ccccc3OC)n2)s1 (configuration not stated)	Pf growth 96h 9.28µM, Pf growth 48h inconclusive
S=c1[nH]nc(-c2ccccc2)n1Cc1ccccc1	SARS PLP yeast inconclusive, Pf growth 96h 0.41µM
COc1cc2ccccc2cc1C(=O)NCC(c1cccs1)N(C)C (configuration not stated)	none (no result: NS1 inh)
C/C(=N\NC(=O)Cc1ccc(Cl)cc1)c1cccc(NC(=O)c2cccnc2)c1	Pf growth 96h inconclusive
CCOC(=O)C1=C(CN2CCSCC2)NC(=O)NC1c1cc(C)ccc1C (configuration not stated)	Pf growth 48h 12µM
COC(=O)c1[nH]c2ccc(Cl)cc2c1NC(=O)CN1CCC(C(N)=O)CC1	Pf growth 96h inconclusive, Pf growth 48h 12µM
Cc1cccc(OCCCN2C(=O)C(=O)c3cc(C)ccc32)c1	none
Cc1ccc(O)c(C(=O)c2cc(C(=O)NCCc3ccccc3)c(=O)n(CCc3ccccc3)c2)c1	Pf growth 96h 1.5µM, Pf growth 48h 1.9µM
CCC(C)(C)C(=O)Nc1ncc(S(=O)(=O)c2ccc([N+](=O)[O-])cc2)s1	Pf growth 96h 2.94µM, Pf growth 48h 8.28µM
COc1ccc(-c2ncc(CN3CCC(CO)(Cc4cccc(OC)c4)CC3)cn2)cc1	Pf growth 96h inconclusive, Pf growth 48h 10.4µM
CN(C)c1cc[n+](CCC(=O)Nc2cccc([N+](=O)[O-])c2N)cc1	Pf growth 96h 3.29µM, Pf growth 48h inconclusive
O=C(c1ccco1)N1CCN(c2ncnc3c2nnn3Cc2ccccc2Cl)CC1	Pf growth 48h 12µM
COc1cc(/C=C(/C#N)c2nc3ccccc3[nH]2)ccc1OCc1ccc(C(=O)O)o1	Pf growth 96h inconclusive, Pf growth 48h inconclusive
